# Test results as given in PubChem BioAssay (NCI).
# This is part of a sample that, as a whole, favours compounds with a hit. Of some 79,000 tested, about 15% had one in any assay. Values without a mark were called inactive. Active and inactive are the calls of the source. Cut-off read from the data, not from the text of the source: active = growth inhibition above about 70%; inactive = the rest.
# Experiments:
# [1] = NCI Yeast Anticancer Drug Screen. Data for the rad50 strain (AID 155);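 note: 0% = growth of vehicle-only cultures of the same strain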; details: S. cerevisiae rad50 strain growth inhibition; at 50.0 µM; active compounds read high
# Outline: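 DNA repair mutant yeast, compound exposure, growth read-out; inhibition is taken relative to vehicle.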
# [2] = NCI Yeast Anticancer Drug Screen. Data for the mec2-1 strain (AID 157); details: S. cerevisiae mec2-1 strain, at 50.0 µM, active compounds read high
# Outline: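 Strain: mec2-1 (DNA repair/cell cycle alteration). Compound exposure, then growth measured; inhibition expressed relative to vehicle.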
# [3] = NCI Yeast Anticancer Drug Screen. Data for the sgs1 mgt1 strain (AID 161);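 note: 0% = growth of cultures given vehicle only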; details: S. cerevisiae sgs1 mgt1 strain, at 50.0 µM, active compounds read high
# Outline: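 Test agents were incubated with a DNA-repair-mutant yeast strain. Growth was then read and compared against vehicle-treated controls.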
# [4] = NCI Yeast Anticancer Drug Screen. Data for the cln2 rad14 strain (AID 165);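 note: 0% = growth equal to vehicle treated cultures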; details: S. cerevisiae cln2 rad14 strain, at 50.0 µM, active compounds read high
# Outline: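 Compounds are applied to the cln2 rad14 yeast strain, and growth is then compared with that of vehicle-treated cultures to give inhibition.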
# [5] = NCI Yeast Anticancer Drug Screen. Data for the bub3 strain (AID 167); details: S. cerevisiae bub3 mutant strain, at 50.0 µM, active compounds read high
# Outline: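 In this screen, a yeast mutant lacking normal mitotic checkpoint function is challenged with compound. Relative growth versus vehicle gives the inhibition value.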
# [6] = NCI Yeast Anticancer Drug Screen. Data for the mlh1 rad18 strain (AID 175); details: S. cerevisiae mlh1 rad18 strain growth inhibition; at 50.0 µM; active compounds read high
# Outline: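 Read-out is yeast growth inhibition, calculated against vehicle-only controls. The compound was applied to a strain engineered with DNA damage repair alterations.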
SMILES,growth inhibition [1],growth inhibition [2],growth inhibition [3],growth inhibition [4],growth inhibition [5],growth inhibition [6]
CCCCn1c(=O)c2c(ncn2C)n(C)c1=O,16.8%,16.6%,9.75%,-9.25%,-2.45%,6.2%
CSc1nc(COC(=O)NC(C)C)c(COC(=O)NC(C)C)n1Cc1ccccc1,2.45%,3.7%,1.35%,1.65%,5.4%,2.5%
COC(=O)CCCC(NC(=O)c1ccc([N+](=O)[O-])cc1)C(=O)OC (stereo unspecified),19.1%,-9.45%,13.9%,5.45%,13.7%,14.9%
CSCCC(NC(=O)c1ccccc1)C(=O)O (stereo unspecified),-2.95%,-15%,1.35%,3.85%,3.3%,-10.6%
O=c1cc(Nc2ccccc2Cl)[nH]c(=O)[nH]1,9.8%,2.2%,-5.15%,-41.8%,-27.4%,-13.2%
C=CNc1cccc2ccccc12,13.8%,11.6%,14.2%,5.85%,25.1%,14.7%
COc1ccc(N/N=C(/c2ccccc2)c2noc(-c3ccccc3)n2)cc1,79.5% (active),92.2% (active),88.8% (active),89.3% (active),94.1% (active),92.6% (active)
Cc1ncc(CO)c(/C=N/NC(=O)c2ccncc2)c1O,14.3%,9.4%,11.7%,-35.5%,15.8%,17.6%
CCOC(=O)N/N=C(\C)c1ccc(OC)cc1,17.8%,21.9%,20.1%,11.3%,34.9%,19.1%
O=C1COc2cccnc2N1,12.7%,-2.05%,19.5%,2.2%,14.7%,14.7%
NS(=O)(=O)c1ccc(NC(=O)CC(=O)c2ccccc2)cc1,-57.4%,-32.7%,-36%,0.35%,-25.6%,-38%
COC(=O)C1(C)CCCC2(C)C1CCC1(O)C2CC2OC2(C(C)C)C1O (stereo unspecified),-2.65%,-21.4%,-0.9%,-31.4%,-13.2%,3.45%
Oc1ccc(C=NCCN=Cc2ccc(O)cc2)cc1,9.55%,-17.4%,-14.8%,-24.2%,5.1%,12.1%
COc1cc(C)c(C(=O)/C=C/c2cc(OC)c(O)c(OC)c2)cc1O,55.7%,36.9%,39.6%,35.6%,46.2%,46.7%
Cc1cc(N(CCC#N)S(=O)(=O)c2ccccc2)ccc1/C=C1\N=C(c2ccc(Cl)cc2)OC1=O,-4.5%,6.9%,7.8%,-18.6%,-2.7%,17.4%
COc1ccc(C#CCC(OC2OC(CO)C(O)C(O)C2O)C(O)c2ccc(OC)c(OC)c2)cc1OC (stereo unspecified),-0.15%,-7.55%,-6.95%,12%,-17.2%,-15.9%
OCC(O)C(OC1OC(CO)C(O)C(O)C1O)C(O)c1cnn(-c2ccccc2)n1 (stereo unspecified),-0.05%,8.6%,-24.3%,-14.7%,-1.5%,15.2%
Cc1cc(C)c2nccc(/C=C/c3ccc(N(C)C)cc3)c2c1,-15.3%,0.4%,-15.5%,-27.2%,-19.4%,-6.95%
O=C(O)/C=C\c1cc2c(cc1[N+](=O)[O-])OCO2,0.4%,-5.3%,-4.2%,-12.2%,14.6%,-2.5%
CC1=CC(O)(c2ccccc2)C(N2CCOCC2)N1O (stereo unspecified),-2.85%,-25.6%,-3.5%,13.6%,23.4%,-8.55%
COC(=O)CCCCCCCCCCCCC1C=CCC1 (stereo unspecified),8.9%,-31.1%,11.4%,9.25%,-5.85%,4.25%

SMILES,growth inhibition [1],growth inhibition [2],growth inhibition [3],growth inhibition [4],growth inhibition [5],growth inhibition [6]
Cn1cc(N=P(c2ccccc2)(c2ccccc2)c2ccccc2)c(=O)n(C)c1=O,-5.8%,4.15%,-11.1%,1.35%,-2.15%,5.55%
C/C(=N\N=C(/C)c1ccc(Br)s1)c1ccc(Br)s1,-42.5%,-35%,-23.7%,-18.3%,-12.8%,-28.1%
NC(CSC(=O)c1ccccc1)C(=O)O (stereo unspecified),-14.2%,-3.45%,-19.8%,-2.55%,-30.2%,-19.9%
COc1cc(C=Nc2cc(Cl)c(N=O)c(Cl)c2)ccc1N(CCCCl)CCCCl,33.4%,-13%,40.8%,-15.8%,2.2%,12.3%
Oc1cc(O)c(Cl)cc1Cl,15.4%,-4.25%,-22.8%,-2.95%,-12.3%,23.3%
O=S=C1SC2CCCCC2S1 (stereo unspecified),2.75%,4.15%,-5.4%,-9.05%,-9.45%,8.1%
CCCC(=O)OC(C)COc1ccccc1 (stereo unspecified),31.4%,5.8%,21.3%,-21.4%,13.4%,22.4%
Cc1cn(C2CC(NO)C(CO[Si](C)(C)C(C)(C)C)O2)c(=O)[nH]c1=O (stereo unspecified),-3.75%,-0.25%,-3.45%,-3.9%,-30.4%,-35.7%
CC(=O)OCCOCNC(=S)N/N=C/c1cc([N+](=O)[O-])ccc1O,25.9%,-2.75%,15.6%,42%,10.7%,-0.05%
Nc1cc(Cl)c(F)cc1Cl,-13.3%,0.25%,-3.6%,-28.8%,1.15%,-14.2%
COc1cc(N(Cc2ccc3oc(=O)c(-c4ccccc4)nc3c2)Cc2ccc3oc(=O)c(-c4ccccc4)nc3c2)cc(OC)c1OC,29.6%,-2.45%,13.5%,-35.1%,15%,9.15%
O=C(NC(=O)c1c(F)cccc1F)Nc1ccc(OCc2ccccc2)cc1,24.4%,0.15%,5.45%,9%,-4.15%,21.4%
Cc1cc(NC(=O)CCc2ccc(N3C(N)=NC(N)=NC3(C)C)cc2)ccc1S(=O)(=O)O,38.1%,-5.55%,8.05%,-14.4%,2.05%,-5.55%
CCCCC(CCc1ccccc1)C(=O)NCC (stereo unspecified),-5.1%,-11.6%,-18.4%,-11%,-12.3%,5.1%
COC(=O)c1nnn(-c2ccc(Cl)cc2C)c1N,-17.8%,-1.95%,16.7%,29.7%,-15.6%,21.2%
O=C(CC(=O)c1ccccc1)CC(Nc1ccccc1)c1ccccc1 (stereo unspecified),58%,10%,46.1%,-8.5%,7.55%,45.9%
COc1nc(SC)nc2[nH]ccc12,-1%,9.75%,-4.2%,-6.6%,-6.35%,-9.1%
CCOC(OCC)C(=O)NC(C)c1ccc(O)c(OC)c1 (stereo unspecified),-20.8%,7.95%,0.2%,-12.2%,-7.4%,3.2%
O=C1CC2CC(=O)C(S(=O)c3ccccc3)C2C1 (stereo unspecified),6.25%,11.7%,20.1%,3.35%,-1.6%,18.6%
CCOC(=O)Nc1c2ccccc2c(NC(=O)OCC)c2ccccc12,30.2%,8.9%,1%,12.8%,15%,-6%
